Inconclusive results are not listed. A number with no mark means an inactive call. No rule for the calls is given here.

The nature of this test: dose response, V. cholerae BH1651, dry powder (AID 651847). The following applies: V. cholerae BH1651 luxOD47E, luciferase light induction, 6 h; at 80 µM (top of the series) unless noted.
Take `c1ccc(Cn2nnnc2NCc2ccc(N3CCCC3)cc2)cc1`: the activation (light induction) is 0%.

As to `O=C(Cc1ccc(-c2ccccc2)cc1)NC1CCCC1`, the activation (light induction) is 0%.

Consider `CC(C)(C)OC(=O)N1CC(NC(=O)Cc2ccc(-c3ccccc3)cc2)C1`, for which the activation (light induction) is 0%.

Regarding `Cn1nnnc1NCc1ccc(N2CCCC2)cc1`, the activation (light induction) was -25%.

As to `c1ccc(Cn2nnc(NCc3ccc(N4CCCC4)cc3)n2)cc1`, the activation (light induction) was -50%.

Regarding `CCCn1nnnc1NCc1ccc(C(C)C)cc1`, the activation (light induction) is 50%.

In the case of `COc1ccc(CC(=O)NC2CCCC2)cc1`, the activation (light induction) was 12.5%.

In the case of `CCCn1nnnc1NCc1ccccc1Cl`, the activation (light induction) is 25%.

With `Cc1ccc(Cn2nnnc2NCc2ccc(N3CCCC3)cc2)cc1`, the activation (light induction) was -12.5%.

`CCn1nnc(CCc2ccc(N3CCCC3)cc2)n1`: the activation (light induction) was -25%.

Take `O=C(Cc1cccc(OC(F)(F)F)c1)NC1CCCC1`: the activation (light induction) is 0%.

Turning to `CCC(C)NC(=O)Cc1ccc(-c2ccccc2)cc1` (stereo not given), the activation (light induction) was 0%.

In the case of `CS(=O)(=O)c1ccc(CC(=O)NC2CCCC2)cc1`, the activation (light induction) is -25%.

For the molecule `O=C(Cc1ccccc1F)NC1CCCC1`, the activation (light induction) is -12.5%.

Consider `CC(C)NC(=O)Cc1ccc(-c2ccccc2)cc1`, for which the activation (light induction) is 25%.

Regarding `CCCCn1nnnc1NCc1ccc(N2CCCC2)cc1`, the activation (light induction) is -25%.

On to `CCCn1nnnc1NCc1ccc(N2CCCC2)cc1`, for which the activation (light induction) is -25%.

For `CCn1nccc1NCc1ccc(N2CCCC2)cc1`, the activation (light induction) was 12.5%.

`CC1(NC(=O)Cc2ccc(-c3ccccc3)cc2)COC1`: the activation (light induction) was 0%.

Regarding `Cc1ccccc1CC(=O)NC1CCCC1`, the activation (light induction) was 12.5%.

For the origin of these results see PubChem BioAssay AID651847 (Broad Institute, 2012).
